# Measured values: the supplement of paper PMC8387472
# Key:
# Experiment in all cases: fraction of edited reads among all mapped reads; higher = more Cas9 editing
# Settings in all cases: mESC; 2uM; 72 h treatment, harvest day 5
# [1] = compound: CC(=O)O/N=C1\C(=O)N(Cc2cc(Cl)ccc2Cl)c2ccc(Cl)cc21
# [2] = compound: CC(C)(C#N)c1ccc(N2C(=O)OCc3cnc4ccc(-c5cnc6ccccc6c5)cc4c32)cc1
# [3] = compound: CCCCOc1c(C(=O)c2c(F)cc(C)cc2F)c[nH]c2nncc1-2
# [4] = compound: CCN1CCN(CC(=O)Nc2ccc(-c3cccc4c(=O)cc(N5CCOCC5)oc34)c3sc4ccccc4c23)CC1
# [5] = compound: CCc1c2c(nc3ccc(OC(=O)N4CCC(N5CCCCC5)CC4)cc13)-c1cc3c(c(=O)n1C2)COC(=O)[C@]3(O)CC [Irinotecan HCl Trihydrate]
# [6] = compound: CCn1c(=O)c(-c2ccc(Cl)cc2Cl)cc2cnc(Nc3ccc(N4CCNCC4)c(F)c3)nc21
# [7] = compound: CNc1ccc([N+](=O)[O-])c(Nc2ccc3[nH]ncc3c2)n1
# Rifapentine = compound: CO[C@H]1/C=C/O[C@@]2(C)Oc3c(C)c(O)c4c(O)c(c(/C=N/N5CCN(C6CCCC6)CC5)c(O)c4c3C2=O)NC(=O)/C(C)=C\C=C\[C@H](C)[C@H](O)[C@@H](C)[C@@H](O)[C@@H](C)[C@H](OC(C)=O)[C@@H]1C [Rifapentine]
# [8] = compound: COc1ccccc1-c1cc(Nc2cccc(CS(N)(=O)=O)c2)ncn1
# [9] = compound: C[C@@H]1CN(CC(=O)Nc2ccc3c(c2)Cc2cccc(-c4cc(=O)cc(N5CCOCC5)o4)c2S3)C[C@H](C)O1
# [10] = compound: Cc1cc(C)nc(SCC(=O)Nc2ncc(Cc3cccc4ccccc34)s2)n1
# [11] = compound: Cc1ccc(C(=O)NCCCCCC(=O)Nc2ccccc2N)cc1
# [12] = compound: Cc1cccc(CC(=O)N2CCc3c2ccc(-c2cn(C)c4ncnc(N)c24)c3F)n1
# [13] = compound: NC(=O)c1ccc2nc(-c3ccc(Oc4ccc(Cl)cc4)cc3)[nH]c2c1 [Chk 2 inhibitor II (BML-277)]
# Tucidinostat (Chidamide) = compound: Nc1cc(F)ccc1NC(=O)c1ccc(CNC(=O)/C=C/c2cccnc2)cc1 [Tucidinostat (Chidamide)]
# Pemetrexed = compound: Nc1nc2[nH]cc(CCc3ccc(C(=O)N[C@@H](CCC(=O)O)C(=O)O)cc3)c2c(=O)[nH]1 [Pemetrexed]
# [14] = compound: Nc1ncnc2c1c(-c1cnc3[nH]ccc3c1)nn2C1CCCC1
# [15] = compound: O=C(c1cccc(Cl)c1F)N1CCN(Cc2cccc(Nc3nccs3)n2)CC1
# Kenpaullone = compound: O=C1Cc2c([nH]c3ccc(Br)cc23)-c2ccccc2N1 [Kenpaullone]
# Genistein = compound: O=c1c(-c2ccc(O)cc2)coc2cc(O)cc(O)c12 [Genistein]
Target,fraction of edited reads among all mapped reads [1],fraction of edited reads among all mapped reads [2],fraction of edited reads among all mapped reads [3],fraction of edited reads among all mapped reads [4],fraction of edited reads among all mapped reads [5],fraction of edited reads among all mapped reads [6],fraction of edited reads among all mapped reads [7],fraction of edited reads among all mapped reads (Rifapentine),fraction of edited reads among all mapped reads [8],fraction of edited reads among all mapped reads [9],fraction of edited reads among all mapped reads [10],fraction of edited reads among all mapped reads [11],fraction of edited reads among all mapped reads [12],fraction of edited reads among all mapped reads [13],fraction of edited reads among all mapped reads (Tucidinostat (Chidamide)),fraction of edited reads among all mapped reads (Pemetrexed),fraction of edited reads among all mapped reads [14],fraction of edited reads among all mapped reads [15],fraction of edited reads among all mapped reads (Kenpaullone),fraction of edited reads among all mapped reads (Genistein)
"34.0 (DMSO control at this site: 1-bp insertion 0.184, MH deletion 0.385, edited 0.103) ATTATAGGACCCTGAGGGAGCAGAGATGTGGGAATGGGGGCCGAGCCAATTGTGATGTAAG",0.119,0.107,0.0942,0.0488,0.159,0.0937,0.114,0.157,0.129,0.0719,0.159,0.112,0.134,0.113,0.104,0.0912,0.0944,0.0799,0.18,0.112
"29.0 (DMSO control at this site: 1-bp insertion 0.084, MH deletion 0.745, edited 0.133) TTGATGAACTTCCTCTTCTTCTCATGTCTCCGGTCTCCGGTAGGCCACGTGCATGGCCACT",0.166,0.157,0.153,0.073,0.196,0.142,0.167,0.256,0.172,0.0736,0.239,0.147,0.189,0.165,0.129,0.13,0.144,0.0932,0.261,0.18
"45.0 (DMSO control at this site: 1-bp insertion 0.017, MH deletion 0.666, edited 0.101) TTACACAGCATGAACTGCTAGGTGATGATGTCAGATTCGGTTTTACTAACTTCTCCAAAAA",0.115,0.112,0.119,0.0494,0.153,0.113,0.133,0.203,0.144,0.0499,0.195,0.111,0.151,0.127,0.0928,0.0998,0.0941,0.069,0.233,0.139
"44.0 (DMSO control at this site: 1-bp insertion 0.181, MH deletion 0.512, edited 0.123) ACACATACCTTCTTCGAGGCAGCCAGCATGATGAGACAGGTCTCCCACAAACACATCGTGT",0.149,0.14,0.157,0.0618,0.202,0.138,0.17,0.251,0.195,0.111,0.232,0.141,0.191,0.167,0.124,0.138,0.124,0.11,0.265,0.167
"5.0 (DMSO control at this site: 1-bp insertion 0.214, MH deletion 0.567, edited 0.105) CGCTGACCCGAGACCTACGCGAACCGAAATCGGCGACCGGTGCGCAAGCAGGGCTGGCGTC",0.13,0.128,0.133,0.0591,0.169,0.13,0.145,0.226,0.163,0.085,0.215,0.121,0.171,0.149,0.108,0.124,0.116,0.0928,0.248,0.157
"43.0 (DMSO control at this site: 1-bp insertion 0.134, MH deletion 0.714, edited 0.104) AGTTTAACTTACTCCGGCCAAAAAAGAACTGCACCTCTGGAGCGGGTTAGTGGTGGTGGTA",0.15,0.143,0.151,0.0617,0.184,0.119,0.164,0.218,,0.0771,0.219,0.137,0.172,0.155,0.116,0.093,0.126,0.0909,0.271,0.179
"2.0 (DMSO control at this site: 1-bp insertion 0.364, MH deletion 0.356, edited 0.125) GGTGCCCCCGAGACCTACGCGAACCGAAATCGATGTCCGGTGCGCAAGCAGGGCTGGCGTC",0.141,0.129,0.143,0.0564,0.191,0.14,0.176,0.228,0.172,0.121,0.231,0.128,0.18,0.147,0.115,0.129,0.137,0.102,0.286,0.169
"20.0 (DMSO control at this site: 1-bp insertion 0.349, MH deletion 0.138, edited 0.084) TACAGGTGTAGACTGGTTACGTGGCTGCGGAATTGACTGGTTACGTGGCTGCGGAATTTTG",0.0924,0.0867,0.0976,0.0384,0.115,0.0929,0.1,0.133,0.147,0.103,0.152,0.0728,0.111,0.106,0.0826,0.0835,0.117,0.0574,0.232,0.125
"38.0 (DMSO control at this site: 1-bp insertion 0.063, MH deletion 0.487, edited 0.17) GGGCTGGGTGCTAAAATGAGGAGCTCCAAGAAGACTGAGGTGAACCTGGAGGCCCCTGAGC",0.178,0.169,0.188,0.0737,0.243,0.147,0.206,0.26,0.204,0.107,0.27,0.178,0.197,0.187,0.181,0.167,0.146,0.128,0.316,0.198
"42.0 (DMSO control at this site: 1-bp insertion 0.145, MH deletion 0.655, edited 0.132) GGGCTAAACCTATGAGCACAGTAGAACTAAGGGTGGGTGGTGTAGCTAAAGAACTTGACCA",0.151,0.153,0.161,0.0618,0.191,0.139,0.184,0.27,0.187,0.0909,0.241,0.15,0.193,0.167,0.115,0.127,0.135,0.107,0.251,0.18
"25.0 (DMSO control at this site: 1-bp insertion 0.017, MH deletion 0.774, edited 0.143) GGGCCTGAATGGTGTGGACATCTACTCGCTGGTGAGCTGGTGACTGAAAACATTCAGTGGC",0.18,0.183,0.184,0.0836,0.211,0.167,0.199,0.306,0.205,0.0682,0.278,0.159,0.228,0.194,0.14,0.16,0.15,0.109,0.31,0.203
27.0 CCAGAATTAGAACATATCATCTGGACCCTTTTCCATCTGGACCCTTTTCCAGCACACCCTG,0.0506,0.055,0.0501,,0.0605,,0.0612,0.0829,0.0745,,0.0968,0.0456,,,0.0322,,0.0403,,0.141,0.0708
"0.0 (DMSO control at this site: 1-bp insertion 0.463, MH deletion 0.339, edited 0.14) AGGATTACCGAGACCTACGCGAACCGAAATCGCTGTCCGGTGCGCAAGCAGGGCTGGCGTC",0.147,0.154,0.172,0.0626,0.218,0.155,0.203,0.274,0.213,0.15,0.241,0.152,0.222,0.17,0.139,0.149,0.173,0.122,0.329,0.187
"30.0 (DMSO control at this site: 1-bp insertion 0.074, MH deletion 0.67, edited 0.142) GAGCTGGCATGAGTATTTGTGCCACATGGCTCCCACATGGCTCCACATGCAAGTTTGAAAC",0.142,0.149,0.158,0.066,0.204,0.156,0.187,0.224,0.177,0.134,0.226,0.147,0.212,0.179,0.129,0.148,0.143,0.112,0.286,0.191
"39.0 (DMSO control at this site: 1-bp insertion 0.328, MH deletion 0.371, edited 0.204) CTGCACAGTCACTTAGGATAGGAGAAGATGATGTATAGGGTTTAGTGGGAGATGTTGCAAG",0.191,0.182,0.214,0.0792,0.252,0.192,0.223,0.335,0.248,0.191,0.3,0.189,0.29,0.229,0.184,0.177,0.196,0.141,0.328,0.231
"18.0 (DMSO control at this site: 1-bp insertion 0.114, MH deletion 0.789, edited 0.094) GCGCAAGTGCATAAGTTTTTCTTAAGGCGTGCCTTTAAGGCGTGCCTTTGTCGGTCCTGGA",0.103,0.109,0.105,0.064,0.111,0.0889,0.116,0.175,0.122,0.0564,0.155,0.0986,0.121,0.106,0.0855,0.0951,0.0956,0.0736,0.162,0.131
46.0 TTAAGAGCAATGTTCACGCAACTTGAAATTATATCTGTGGTCTTCAAATTGTCTTTTGTCA,,0.109,0.106,,,,0.099,0.157,,,,0.1,,,0.0602,0.136,0.105,,,0.116
"19.0 (DMSO control at this site: 1-bp insertion 0.121, MH deletion 0.101, edited 0.057) TCTGCAGGGGTCGGAACCCGGGGGCTAGGGCTATCCCGGGGGCTAGGGCTATTAGCGAACC",0.0656,0.0719,0.0679,0.0342,0.0806,0.0564,0.0687,0.0905,0.087,0.0476,0.112,0.0637,0.0933,0.0726,0.0662,0.0698,0.0701,0.0542,0.141,0.0811
